Screening results deposited in PubChem BioAssay by National Center for Advancing Translational Sciences (NCATS).
Shown is part of a subset that was picked to be rich in hits.
nsP2pro primary – blocks chikungunya virus nsP2 protease peptide cleavage. AID 1964107. 31,000 tested, 1.1% active. Potency, µM (titrated, usually from 24.9 µM), usual class: inhibitors. FRET peptide cleavage, nsP2pro, fluorescence 1 h; further: nearly all actives have a fitted effect of over 60% in size
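Enzyme 150 nM, substrate 2.5 uM (both final); Tris-HCl 10 mM pH 8.0 + 0.01% Tween 20; cpd up to 25 uM, 7 pts; 15 min preinc., 1 h RT; fluorescence ex 525/em 598.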
nsP2 cell sec – inhibits CHIKV nsP2 protease in cells; shares compounds with nsP2pro primary; cell-based CHIKV nsP2 protease reporter assay; Potency, µM (series often up to 51.1 µM), most hits filed as inhibitors; 450 tested, 10% active; further: nearly all actives have a fitted effect of over 70% in size
Target sequence (Q8JUX6 220-798 limits assumed): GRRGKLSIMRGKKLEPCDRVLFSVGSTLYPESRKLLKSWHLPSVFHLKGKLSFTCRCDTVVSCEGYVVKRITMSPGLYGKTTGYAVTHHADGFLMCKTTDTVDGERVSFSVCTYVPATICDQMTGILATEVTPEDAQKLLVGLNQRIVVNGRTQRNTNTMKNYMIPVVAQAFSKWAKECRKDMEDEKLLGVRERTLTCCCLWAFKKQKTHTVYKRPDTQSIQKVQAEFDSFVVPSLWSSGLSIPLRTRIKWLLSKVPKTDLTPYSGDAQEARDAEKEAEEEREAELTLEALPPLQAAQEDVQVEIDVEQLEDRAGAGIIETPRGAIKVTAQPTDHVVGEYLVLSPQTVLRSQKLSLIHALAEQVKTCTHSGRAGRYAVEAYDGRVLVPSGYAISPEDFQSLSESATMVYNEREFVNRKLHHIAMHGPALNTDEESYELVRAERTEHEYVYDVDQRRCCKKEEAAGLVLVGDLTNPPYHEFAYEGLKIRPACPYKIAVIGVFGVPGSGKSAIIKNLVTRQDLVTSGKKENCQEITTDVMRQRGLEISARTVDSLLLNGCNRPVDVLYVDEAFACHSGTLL
NSP2 full ctr – selectivity test for CHIKV nsP2 protease inhibitors: full-length NSP2; shares compounds with nsP2pro primary; Full-length CHIKV NSP2 protease enzymatic counterscreen; Potency, µM (highest dose often 50.7 µM), actives largely listed as inhibitors; 410 tested, 39% active; further: nearly all actives have a fitted effect of over 65% in size
Furin counterscr – selectivity counter-screen for CHIKV nsP2 protease inhibitors: human furin; shares compounds with nsP2pro primary; Recombinant human furin enzymatic counterscreen, fluorogenic substrate; Potency, µM (doses to about 50.6 µM), usual class: inhibitors; 410 tested, 6% active
NS23 peptide cs – nsP2pro inhibition on native NS2/3 peptide substrate; AID 1964103; Potency, µM (titrated, usually from 51 µM), usual class: inhibitors; Purified CHIKV nsP2 protease, endogenous NS2/3 peptide cleavage; shares compounds with nsP2pro primary; 410 tested, 34% active; further: nearly all actives have a fitted effect of over 55% in size
Papain cs – papain protease inhibition, counterscreen for nsP2pro inhibitors; shares compounds with nsP2pro primary; 410 tested, 5% active; AID 1964104; purified papain protease activity, enzymatic inhibition; Potency, µM (titrated, usually from 51 µM), hits mostly inhibitors
nsP2pro confirm – CHIKV nsP2 protease inhibition, confirmatory qHTS. shares compounds with nsP2pro primary. CHIKV nsP2 protease enzymatic activity, qHTS. Potency, µM (series often up to 25.5 µM), most hits filed as inhibitors. 410 tested, 43% active. AID 1964105; further: nearly all actives have a fitted effect of over 75% in size
HCV NS3 counter – selectivity counter-screen for CHIKV nsP2 protease inhibitors: HCV NS3/4A; 410 tested, 20% active; shares compounds with nsP2pro primary; AID 1964106; HCV NS3/4A protease biochemical counterscreen; Potency, µM (titrated, usually from 50.9 µM), hits mostly inhibitors; further: nearly all actives have a fitted effect of over 55% in size
A number is an active result; - = inactive; ? = inconclusive; ! = not confirmed by another sample; [ ] = remark or other dose. The call rests on the fitted dose curve.

SMILES | nsP2pro primary | others
Cc1noc(C)c1-c1cnc(Nc2ccc(CN3CCN(C)CC3)cc2)c2c1CCO2 | -
CC1=CC2=C(C)C(=O)[C@](C)(O)[C@H](O)C2=CO1 | ? | nsP2 cell sec=-;NSP2 full ctr=-;Furin counterscr=-;NS23 peptide cs=-;Papain cs=-;nsP2pro confirm=-;HCV NS3 counter=-
COc1ccc(CN(Cc2ccco2)C(=O)COc2ccccc2Cl)cc1 | -
C=CCOc1ccc(CC(=O)O)cc1Cl | -
O=[N+]([O-])c1ccc(S(=O)(=O)N2CCN(c3ccnc4cc(Cl)ccc34)CC2)c([N+](=O)[O-])c1 | ? | nsP2 cell sec=5.6µM;NSP2 full ctr=?;Furin counterscr=-;NS23 peptide cs=4.1µM;Papain cs=-;nsP2pro confirm=?;HCV NS3 counter=-
C=CCN1C[C@H](C(=O)N(CCCN(C)C)C(=O)NCC)C[C@@H]2c3cccc4[nH]cc(c34)C[C@H]21 | ? | nsP2 cell sec=-;NSP2 full ctr=-;Furin counterscr=-;NS23 peptide cs=-;Papain cs=-;nsP2pro confirm=-;HCV NS3 counter=-
Oc1cccc(-c2c3nc(c(-c4cccc(O)c4)c4ccc([nH]4)c(-c4cccc(O)c4)c4nc(c(-c5cccc(O)c5)c5ccc2[nH]5)CC4)C=C3)c1 | ? | nsP2 cell sec=-;NSP2 full ctr=18µM;Furin counterscr=-;NS23 peptide cs=18µM;Papain cs=?;nsP2pro confirm=14µM;HCV NS3 counter=-
CCC1(O)CCC12CCN(C(=O)Cc1ccccc1)CC2 (stereo not drawn) | -
Cc1sc2c(c1C)C(c1ccc(Cl)cc1)=N[C@@H](CC(=O)OC(C)(C)C)c1nnc(C)n1-2 | -
CCOc1ccc(-c2nc(CNC(=O)Nc3ccccc3)c(C)o2)cc1 | -
Cc1ccc(S(=O)(=O)Nc2cc(Cl)c(O)c3ccccc23)c(C)c1 | 2.5µM | nsP2 cell sec=6.5µM;NSP2 full ctr=7.3µM;Furin counterscr=-;NS23 peptide cs=1.8µM;Papain cs=-;nsP2pro confirm=2.2µM;HCV NS3 counter=?
CC(C)Sc1ncc(Cl)c(C(=O)Nc2ccc(S(=O)(=O)N(C)c3ccccc3)cc2)n1 | -
Cc1ccc(NC(=O)c2ccc(NC(=O)N3CCSc4ncccc43)cc2)c(C)c1 | -
O=c1cc(-c2ccccn2)oc2c(-c3ccc(CO)cc3)nccc12 | -
CC(C)(C)OC(=O)N1CCC(c2ccc(NCc3ccc(-c4ccc(C#N)cc4)o3)cc2)CC1 | -
COc1cc(NC(=O)Cn2ccc3ccccc3c2=O)cc(OC)c1OC | -
CC(C)/C=C1\NC(=O)C(C(C)C)n2c1nc1c(c2=O)C=CC=CO1 (stereo not drawn) | -
Oc1ccc(CNc2ccccc2F)c2cccnc12 | 3.1µM | nsP2 cell sec=-;NSP2 full ctr=15µM;Furin counterscr=-;NS23 peptide cs=11µM;Papain cs=-;nsP2pro confirm=1.9µM;HCV NS3 counter=-
CC1=C(c2ccc(C)c(C)c2)S(=O)(=O)N=C1N1CCC(C(=O)Nc2ccc(Cl)cc2)CC1 | -
N#Cc1ccnc(N2C(=O)CC[C@H]2C(=O)N(c2cncc(F)c2)[C@H](C(=O)NC2CC(F)(F)C2)c2ccccc2Cl)c1 | ? | nsP2 cell sec=?;NSP2 full ctr=-;Furin counterscr=-;NS23 peptide cs=-;Papain cs=-;nsP2pro confirm=-;HCV NS3 counter=?
Nc1c(CC(=O)O)cccc1C(=O)c1ccccc1 | -
O=c1oc2c3c(ccc2c2ccccc12)OCN(Cc1ccc(Cl)cc1)C3 | ? | nsP2 cell sec=-;NSP2 full ctr=?;Furin counterscr=?;NS23 peptide cs=?;Papain cs=-;nsP2pro confirm=4.5µM;HCV NS3 counter=-
O=C(Nc1nnc(SCc2cc(=O)c3ccccc3[nH]2)s1)c1ccccc1 | -
CC(=O)Nc1ccc(S(=O)(=O)Nc2ccc([N+](=O)[O-])cc2)cc1 | -
COC(=O)[C@@]1(C)CC[C@]2(C(=O)O[C@@H]3O[C@H](CO)[C@@H](O)[C@H](O)[C@H]3O)CC[C@]3(C)C(=CCC4[C@@]5(C)CC[C@H](O[C@@H]6O[C@H](C(=O)O)[C@@H](O)[C@H](O)[C@H]6O)C(C)(C)C5CC[C@]43C)[C@@H]2C1 (stereo partly drawn) | -[5.1 µM]
SMILES | nsP2pro primary | others
COCCN1C(=O)CO[C@H]2CN(c3ncccn3)C[C@H]21 | 7.9µM | nsP2 cell sec=-;NSP2 full ctr=33µM;Furin counterscr=?;NS23 peptide cs=?;Papain cs=-;nsP2pro confirm=16µM;HCV NS3 counter=?
Cc1ncc(COP(=O)(O)O)c(C=O)c1O | ? | nsP2 cell sec=-;NSP2 full ctr=-;Furin counterscr=-;NS23 peptide cs=-;Papain cs=-;nsP2pro confirm=-;HCV NS3 counter=-
Nc1c(C(=O)Nc2ccc(Br)cc2F)sc2nc3c(cc12)N1CCC3CC1 | -
CCOC(=O)c1ccc(N2C(=O)c3n[nH]c(-c4ccco4)c3C2c2cccc(F)c2)cc1 (stereo not drawn) | -
O=C1CCN(C(=O)Cc2ccccc2)CCCOCCN1 | -
Cc1cnc(C2CCOCC2)n1CC1CCN(C(=O)c2cccnc2)CC1 | -
COc1ccc(C(=O)N2CC(CO)C3(CCNCC3)C2)cc1 (stereo not drawn) | -
Cc1ccc(C)c(N2CCN(C(=O)Cn3ncc4ccsc4c3=O)CC2)c1 | -
O=C([C@@H]1C[C@H](F)CN1C(=O)NC1CCCCC1)N1CCc2ccccc2C1 | -
